High-throughput results as filed in PubChem.
Pf Dd2 growth = qHTS Primary assay for Inhibitors of Plasmodium falciparum Dd2 growth in vitro; actives 4.3% (n = 120,000); P. falciparum Dd2 growth, SYBR Green, 72 h; AID 1347417, 2020; Potency, µM (top dose mostly 28.9 µM), for inactives: at the highest dose activity, negative = inhibition, most hits filed as inhibitors; active = well fitted inhibition curve with a large enough effect;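 also: plate controls were DMSO vehicle for no effect and reference drug for full effect; nearly all actives have a fitted effect of over 65% in size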
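Readout: SYBR Green fluorescence, 485 nm excitation, 535 nm emission, after ~16 h lysis at 37C. Before that, Dd2-infected red cells (2.5% hematocrit) grew 72 h with compound, 29 uM top final concentration.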
Numbers without * were called inactive; i = inactive; [ ] = dose if it differs, or a comment. The entries come from a sample that favours hits as a whole. Potency is read from the fitted curve at half-maximal effect.

SMILES | Pf Dd2 growth
O=C(Nc1cccc(NC(=O)c2ccccc2F)c1)c1ccccc1 | 25%
CCOc1ccc(NC(=O)CSc2nc(-c3cccc(Cl)c3)nc3c2Cc2c(CO)cnc(C)c2O3)cc1 | 7%
NC(=O)Cc1c[nH]c2ncc(-c3cccc(CO)c3)cc12 | -1%[44.1 µM]
COCC(=O)NC1CCC12CCN(Cc1ccccn1)CC2 (centres undefined) | -6%
NCc1ccc(-c2nc(C3CCOC3)nn2Cc2ccccc2)cc1 (centres undefined) | 4.5µM*
CCOC(=O)C1=C(C)N=C2SC=C(CC(=O)N3CCOCC3)N2C1c1ccccc1OC (centres undefined) | i
COC(=O)Cc1c(C)c2ccc3c(c2oc1=O)CN(Cc1ccc(C)cc1)CO3 | 11µM*
O=C1C(N2CCN(S(=O)(=O)c3ccc(F)cc3F)CC2)CCN1Cc1cccnc1 (centres undefined) | -8%
Cc1ccc(NC(=O)c2cc(S(=O)(=O)N3CCCc4ccccc43)ccc2F)cc1F | -23%
COc1cc(NC(=O)Cn2c(N3CCN(c4ccccc4)CC3)nc(C)cc2=O)cc(OC)c1 | 6.3µM*
O=C(NCCc1noc(C2CC2)n1)Nc1ccc(C(F)(F)F)cc1 | -30%
CC[C@H]1CN(S(=O)(=O)c2ccc(OC)cc2)CC[C@H]1CC(=O)NCCN1CCOCC1 | -8%
Cn1cccc1CN1CCC2(CC1)CN[S+](=O)([O-])c1ccccc1N2 | -24%
Cc1ccc(NC(=O)CN2C(=O)CCSc3ccc(S(=O)(=O)N4CCCC4)cc32)cc1C | 13%
O=[S+]([O-])(NC1CCN(c2nc3ncccc3o2)CC1)c1cccs1 | -15%
CC(C)CC(=O)N1[C@@H]2CC[C@H]1CC(NC(=O)c1ccncc1)C2 (some centres undefined) | 0%
O=C(c1ccccc1F)N1CCCC(c2nn[nH]n2)C1 (centres undefined) | -14%
CN1[C@@H](CCC(=O)NCc2cccs2)CNC(=O)[C@@H]2[C@H]1CCN2C1CCOCC1 | 6%[44.1 µM]
Cc1cc(NC(=O)c2ccc3c(c2)N(Cc2cccc(Cl)c2)C(=O)c2ccccc2S3(=O)=O)ccc1Br | 8.9µM*
CCOC(=O)C1(Cc2ccccc2F)CCCN(C(=O)c2cnn(CC)c2)C1 (centres undefined) | 3%
O=C(COc1ccc(Cl)cc1)N1CCN(c2cc(-c3ccccc3)[nH]n2)CC1 | -3%
Cc1ccccc1NC(=O)c1ccc2nc(Cc3ccccc3)oc2c1 | 12%
O=C(Cc1ccccc1Cl)N1CCC(c2n[nH]c(=O)n2-c2ccccc2)CC1 | i
COc1ccc(CN2C(=O)O[C@@H]3CN(Cc4cnc(C)[nH]4)C[C@@H]32)cc1OC | 1%
COCC(=O)N1CCC2(CC1)OC(=O)N(Cc1cccnc1)C2(C)c1ccccc1 (centres undefined) | -2%[44.1 µM]
SMILES | Pf Dd2 growth
COc1ccc(C(=O)N2CCCC(c3nc(-c4cccnc4)no3)CCNC(=O)CC2)c(OC)n1 (centres undefined) | i
Cc1cccc(OCc2nnc(-c3ccccc3)o2)c1 | -20%
COc1cccc(CN2CCC3(CCC3OC)CC2)c1 (centres undefined) | -6%
CC(=O)N1c2ccc(S(=O)(=O)NCC3CCC(C(=O)Nc4ccc(F)cc4)CC3)cc2CC1C (centres undefined) | i
CCCc1ccc(-c2ccc(C(=O)Oc3ccc(OCC)cc3)cc2)nc1 | 4%
O=C(N[C@@H]1CCC[C@@H]1C(=O)NC1CCCCCC1)c1ccncc1 | -1%
O=C(Nc1ccc2c(N3CCCCC3)ncnc2c1)c1ccccc1C(F)(F)F | 11µM*
Cc1ccc(NC(=O)Cn2c(CCC(=O)O)ccc2-c2cccs2)cc1Cl | -3%
CCOc1ccc(N2CC(c3nc4ccccc4n3CCOc3ccccc3OC)CC2=O)cc1 (centres undefined) | 13µM*
CCOc1ccc(/C=C/c2nc3ccccc3n2S(=O)(=O)c2ccc(Br)cc2)cc1 | 11µM*
CN(Cc1ccccc1)C(=O)[C@H]1O[C@H](CCN2CCN(c3ccccc3)CC2)CC[C@@H]1O | 4.5µM*
Cc1ccc(NC(=O)C(=O)NCC(c2cccnc2)N2CCN(Cc3ccccc3)CC2)cc1F (centres undefined) | 8.9µM*
Cc1ccc(-n2c3c(c(=O)[nH]c2=O)C(NS(=O)(=O)c2ccc(Cl)cc2)(C(F)(F)F)C(=O)N3)cc1 (centres undefined) | 8.9µM*
O=C(Cc1ccccc1F)N1CCC(Oc2ncccc2C(=O)N2CCCCC2)C1 (centres undefined) | -12%
Cc1cccc(NC(=O)Cn2c(-c3ccccc3)nc(C)cc2=O)c1 | -12%
Cc1cccc(NC(=O)C2CCN(S(=O)(=O)c3c(C)noc3/C=C/c3ccco3)CC2)c1C | -13%
Cc1ccc(-c2cc3c(=O)n(CCNC(=O)c4ccc(N(C)C)cc4)ccn3n2)c(C)c1 | 10µM*
Fc1ccc(NC(=S)N[C@H]2CO[C@H]3[C@@H]2OC[C@@H]3n2nnnc2Oc2ccc3c(c2)OCO3)cc1 | i
COCCCNc1nc2c(S(=O)(=O)c3ccccc3)nnn2c2ccccc12 | 1%
COCC(=O)Nc1ccc(-c2noc([C@@H]3CCCN3Cc3ccc(S(C)(=O)=O)cc3)n2)cn1 | -26%
Cc1ccc(-c2cn3c(n2)sc2cc(C(=O)NCCCN4CCCCC4)ccc23)cc1 | 2.5µM*
FC(F)(F)c1ccc2c(c1)nc1n2[C@@H](CNC2CCOCC2)COC1 | i
CC(C)CNC(=O)N1CC[C@H]2C(=O)NCCCCCCN(Cc3ccncc3)[C@@H]2C1 | 1%
O=C(NCc1nnc2ccc(-c3ccccc3)nn12)c1cccc(C(F)(F)F)c1 | i
CC(=O)N1CCc2c(sc3c2c(=O)n(Cc2ccccc2)c(=O)n3Cc2cc(C)ccc2C)C1 | -16%
SMILES | Pf Dd2 growth
CCC1Oc2ccc(NC(=O)C3CCCC3)cc2CN(Cc2ccccc2Cl)C1=O (centres undefined) | -18%
COc1ccccc1NC(=O)[C@@H]1COCC(=O)N1Cc1ccc(OC)c(OC)c1 | 37%
CNC(=O)c1cccc(-c2cnc3[nH]cc(CC(=O)NCc4cccs4)c3c2)c1 | i
CCN1C(=O)c2ccccc2S(=O)c2ccc(C(=O)N3CCN(c4cc(Cl)ccc4C)CC3)cc21 (centres undefined) | 8.9µM*
Cn1ccc(C(=O)NCc2nnc3n2C(C(=O)NCc2ccc(F)cc2)CC3)n1 (centres undefined) | 17%
COc1ccc(Cl)cc1NC(=O)C[C@H]1NC(=O)c2ccccc2NC1=O | -23%
CCOc1ccccc1CN1CCC2(CCN(C(=O)c3ccc(C)cc3)CC2)Oc2ccccc21 | -3%
COc1cc(=O)n2c(c1C(=O)Nc1ccc(C)cc1)CCCC2 | i
COCc1cc(=O)n(CC(=O)Nc2cccc(C(F)(F)F)c2)c(N2CCOCC2)n1 | i
COc1cccc(-n2c(SCC(=O)c3ccc(Cl)cc3)nc3c([nH]c4ccccc43)c2=O)c1 | i
O=C1CC(c2ccccc2)N(C(=O)C2CC2)CCCN(C(=O)c2ccncc2)CCN1 (centres undefined) | 18%
CCCn1c2ccccc2c2cnn(CC(=O)NCCCN3CCCCC3)c(=O)c21 | -19%
O=C(O)c1ccc2c(c1)n(Cc1ccccc1)c(=O)c1ccnn12 | -16%
